{
  "source": "the supplement of paper PMC8728848",
  "binders": {"B1": {"name": "Als3-41 (Candida albicans) (protein)", "chain": "KTITGVFNSFNSLTWSNAATYNYKGPGTPTWNAVLGWSLDGTSASPGDTFTLNMPCVFKFTTSQTSVDLTAHGVKYATCQFQAGEEFMTFSTLTCTVSNTLTPSIKALGTVTLPLAFNVGGTGSSVDLEDSKCFTAGTNTVTFNDGGKKISINVDFERSNVDPKGYLTDSRVIPSLNKVSTLFVAPQCANGYTSGTMGFANTYGDVQIDCSNIHVGITKGLNDWNYPVSSESFSYTKTCSSNGIFITYKNVPAGYRPFVDAYISATDVNSYTLSYANEYTCAGGYWQRAPFTLRWTGYRNSDAGSNGIVIVATTRTVTDSTTAVTTLPFDPNRDKTKTIEILKPIPTTTITTSYVGVTTSYLTKTAPIGETATVIVD"}},
  "experiment_in_all_cases": "glycan array binding signal (z-score within array); higher = stronger binding",
  "details_in_all_cases": "glycan notation: IUPAC condensed, linker removed",
  "key": {"[1]": {"target": "Fuc(a1-2)Gal(b1-3)GlcNAc", "how_it_was_run": "(§1)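 Glycan array data came from 3228 arrays in the Consortium for Functional Glycomics database, and only arrays with an available protein sequence were kept. Glycan names were put into IUPAC-condensed notation, and columns mapping to the same glycan were averaged. The binding signal is a within-array Z-score, averaged across arrays of one protein sequence run at different concentrations or buffers and across linkers. A negative Z-score can be read as non-binding.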"}, "[2]": {"target": "Fuc(a1-2)Gal(b1-3)GlcNAc(b1-2)Man(a1-3)[Fuc(a1-2)Gal(b1-3)GlcNAc(b1-2)Man(a1-6)]Man(b1-4)GlcNAc(b1-4)[Fuc(a1-6)]GlcNAc", "how_it_was_run": "as §1"}, "[3]": {"target": "Fuc(a1-2)Gal(b1-3)GlcNAc(b1-3)Gal(b1-4)Glc", "how_it_was_run": "as §1"}, "[4]": {"target": "Fuc(a1-2)Gal6S(b1-3)GlcNAc", "how_it_was_run": "as §1"}, "[5]": {"target": "Fuc(a1-2)[Gal(a1-3)]Gal(b1-4)GlcNAc(b1-2)Man(a1-3)[Fuc(a1-2)[Gal(a1-3)]Gal(b1-4)GlcNAc(b1-2)Man(a1-6)]Man(b1-4)GlcNAc(b1-4)GlcNAc", "how_it_was_run": "as §1"}, "[6]": {"target": "Fuc(a1-2)[Gal(a1-3)]Gal(b1-4)GlcNAc(b1-3)[Fuc(a1-2)[Gal(a1-3)]Gal(b1-4)GlcNAc(b1-6)]GalNAc", "how_it_was_run": "as §1"}, "[7]": {"target": "Fuc(a1-2)[Gal(a1-3)]Gal(b1-4)GlcNAc(b1-6)GalNAc", "how_it_was_run": "as §1"}, "[8]": {"target": "Fuc(a1-2)[GalNAc(a1-3)]Gal(b1-3)GlcNAc(b1-2)Man(a1-3)[Fuc(a1-2)[GalNAc(a1-3)]Gal(b1-3)GlcNAc(b1-2)Man(a1-6)]Man(b1-4)GlcNAc(b1-4)GlcNAc", "how_it_was_run": "as §1"}, "[9]": {"target": "Fuc(a1-2)[GalNAc(a1-3)]Gal(b1-4)GlcNAc(b1-2)Man(a1-3)[Fuc(a1-2)[GalNAc(a1-3)]Gal(b1-4)GlcNAc(b1-2)Man(a1-6)]Man(b1-4)GlcNAc(b1-4)[Fuc(a1-6)]GlcNAc", "how_it_was_run": "as §1"}, "[10]": {"target": "Fuc(a1-2)[GalNAc(a1-3)]Gal(b1-4)GlcNAc(b1-3)Gal(b1-4)GlcNAc(b1-3)Gal(b1-4)GlcNAc", "how_it_was_run": "as §1"}, "[11]": {"target": "Fuc(a1-3)[Gal(b1-4)]GlcNAc(b1-3)Gal(b1-3)[Fuc(a1-4)]GlcNAc", "how_it_was_run": "as §1"}, "[12]": {"target": "Fuc(a1-3)[Gal3S(b1-4)]GlcNAc6S", "how_it_was_run": "as §1"}, "[13]": {"target": "Fuc(a1-4)GlcNAc", "how_it_was_run": "as §1"}, "[14]": {"target": "Gal(a1-2)Gal", "how_it_was_run": "as §1"}, "[15]": {"target": "Gal(b1-2)Gal", "how_it_was_run": "as §1"}, "[16]": {"target": "Gal(b1-3)GlcNAc(b1-3)Gal(b1-4)GlcNAc(b1-2)[Gal(b1-3)GlcNAc(b1-3)Gal(b1-4)GlcNAc(b1-6)]Man(a1-6)[Gal(b1-3)GlcNAc(b1-3)Gal(b1-4)GlcNAc(b1-2)Man(a1-3)]Man(b1-4)GlcNAc(b1-4)[Fuc(a1-6)]GlcNAc", "how_it_was_run": "as §1"}, "[17]": {"target": "Gal(b1-3)[Fuc(a1-4)]GlcNAc", "how_it_was_run": "as §1"}, "[18]": {"target": "Gal(b1-3)[Neu5Ac(b2-6)]GalNAc", "how_it_was_run": "as §1"}, "[19]": {"target": "Gal(b1-4)GlcNAc(b1-2)Man(a1-6)[GlcNAc(b1-2)Man(a1-3)]Man(b1-4)GlcNAc(b1-4)GlcNAc", "how_it_was_run": "as §1"}, "[20]": {"target": "Gal(b1-4)GlcNAc(b1-3)Gal(b1-4)GlcNAc(b1-2)Man(a1-3)[Gal(b1-4)GlcNAc(b1-3)Gal(b1-4)GlcNAc(b1-2)Man(a1-6)]Man(b1-4)GlcNAc(b1-4)GlcNAc", "how_it_was_run": "as §1"}, "[21]": {"target": "Gal(b1-4)GlcNAc(b1-3)Gal(b1-4)GlcNAc(b1-3)Gal(b1-4)GlcNAc(b1-2)Man(a1-3)[Gal(b1-4)GlcNAc(b1-3)Gal(b1-4)GlcNAc(b1-3)Gal(b1-4)GlcNAc(b1-2)Man(a1-6)]Man(b1-4)GlcNAc(b1-4)GlcNAc", "how_it_was_run": "as §1"}, "[22]": {"target": "Gal(b1-4)GlcNAc(b1-3)Gal(b1-4)GlcNAc(b1-3)Gal(b1-4)GlcNAc(b1-3)Gal(b1-4)GlcNAc(b1-3)Gal(b1-4)GlcNAc(b1-2)Man(a1-3)[Gal(b1-4)GlcNAc(b1-3)Gal(b1-4)GlcNAc(b1-3)Gal(b1-4)GlcNAc(b1-3)Gal(b1-4)GlcNAc(b1-3)Gal(b1-4)GlcNAc(b1-2)Man(a1-6)]Man(b1-4)GlcNAc(b1-4)GlcNAc", "how_it_was_run": "as §1"}, "[23]": {"target": "Gal(b1-4)GlcNAc(b1-3)Gal(b1-4)GlcNAc(b1-3)Gal(b1-4)GlcNAc(b1-3)Gal(b1-4)GlcNAc(b1-3)Gal(b1-4)GlcNAc(b1-2)[Gal(b1-4)GlcNAc(b1-3)Gal(b1-4)GlcNAc(b1-3)Gal(b1-4)GlcNAc(b1-3)Gal(b1-4)GlcNAc(b1-3)Gal(b1-4)GlcNAc(b1-6)]Man(a1-6)[Gal(b1-4)GlcNAc(b1-3)Gal(b1-4)GlcNAc(b1-3)Gal(b1-4)GlcNAc(b1-3)Gal(b1-4)GlcNAc(b1-3)Gal(b1-4)GlcNAc(b1-2)Man(a1-3)]Man(b1-4)GlcNAc(b1-4)[Fuc(a1-6)]GlcNAc", "how_it_was_run": "as §1"}, "[24]": {"target": "Gal(b1-4)GlcNAc(b1-3)[Fuc(a1-3)GlcNAc(b1-6)]Gal(b1-4)Glc", "how_it_was_run": "as §1"}, "[25]": {"target": "Gal3S(b1-4)Glc6S", "how_it_was_run": "as §1"}, "[26]": {"target": "GalNAc(b1-4)GlcNAc", "how_it_was_run": "as §1"}, "[27]": {"target": "GalNAc(b1-4)GlcNAc6S", "how_it_was_run": "as §1"}, "[28]": {"target": "GlcNAc(b1-2)[GlcNAc(b1-4)]Man(a1-3)[GlcNAc(b1-4)][GlcNAc(b1-2)[GlcNAc(b1-6)]Man(a1-6)]Man(b1-4)GlcNAc(b1-4)[Fuc(a1-6)]GlcNAc", "how_it_was_run": "as §1"}, "[29]": {"target": "GlcNAc(b1-3)Gal(b1-4)GlcNAc(b1-2)[GlcNAc(b1-3)Gal(b1-4)GlcNAc(b1-6)]Man(a1-6)[GlcNAc(b1-3)Gal(b1-4)GlcNAc(b1-2)Man(a1-3)]Man(b1-4)GlcNAc(b1-4)GlcNAc", "how_it_was_run": "as §1"}, "[30]": {"target": "GlcNAc(b1-3)Gal(b1-4)GlcNAc(b1-3)Gal(b1-4)GlcNAc(b1-2)Man(a1-3)[GlcNAc(b1-3)Gal(b1-4)GlcNAc(b1-3)Gal(b1-4)GlcNAc(b1-2)Man(a1-6)]Man(b1-4)GlcNAc(b1-4)GlcNAc", "how_it_was_run": "as §1"}},
  "note": "Many of the other results were omitted from the sample, so the strongest signals are more common in it than they were.",
  "data": [
    {"binder": "B1", "values": [
      {"measurement": "glycan array binding signal (z-score)", "setting": "[1]", "result": -0.256},
      {"measurement": "glycan array binding signal (z-score)", "setting": "[2]", "result": -0.306},
      {"measurement": "glycan array binding signal (z-score)", "setting": "[3]", "result": -0.317},
      {"measurement": "glycan array binding signal (z-score)", "setting": "[4]", "result": -0.047},
      {"measurement": "glycan array binding signal (z-score)", "setting": "[5]", "result": -0.283},
      {"measurement": "glycan array binding signal (z-score)", "setting": "[6]", "result": 1.91},
      {"measurement": "glycan array binding signal (z-score)", "setting": "[7]", "result": -0.229},
      {"measurement": "glycan array binding signal (z-score)", "setting": "[8]", "result": -0.203},
      {"measurement": "glycan array binding signal (z-score)", "setting": "[9]", "result": -0.001},
      {"measurement": "glycan array binding signal (z-score)", "setting": "[10]", "result": 1.63},
      {"measurement": "glycan array binding signal (z-score)", "setting": "[11]", "result": -0.315},
      {"measurement": "glycan array binding signal (z-score)", "setting": "[12]", "result": 1.6},
      {"measurement": "glycan array binding signal (z-score)", "setting": "[13]", "result": 7.63},
      {"measurement": "glycan array binding signal (z-score)", "setting": "[14]", "result": -0.006},
      {"measurement": "glycan array binding signal (z-score)", "setting": "[15]", "result": -0.182},
      {"measurement": "glycan array binding signal (z-score)", "setting": "[16]", "result": 0.669},
      {"measurement": "glycan array binding signal (z-score)", "setting": "[17]", "result": -0.315},
      {"measurement": "glycan array binding signal (z-score)", "setting": "[18]", "result": -0.359},
      {"measurement": "glycan array binding signal (z-score)", "setting": "[19]", "result": -0.102},
      {"measurement": "glycan array binding signal (z-score)", "setting": "[20]", "result": 6.2},
      {"measurement": "glycan array binding signal (z-score)", "setting": "[21]", "result": 2.56},
      {"measurement": "glycan array binding signal (z-score)", "setting": "[22]", "result": 1.05},
      {"measurement": "glycan array binding signal (z-score)", "setting": "[23]", "result": -0.117},
      {"measurement": "glycan array binding signal (z-score)", "setting": "[24]", "result": -0.31},
      {"measurement": "glycan array binding signal (z-score)", "setting": "[25]", "result": -0.151},
      {"measurement": "glycan array binding signal (z-score)", "setting": "[26]", "result": 0.551},
      {"measurement": "glycan array binding signal (z-score)", "setting": "[27]", "result": 1.79},
      {"measurement": "glycan array binding signal (z-score)", "setting": "[28]", "result": -0.311},
      {"measurement": "glycan array binding signal (z-score)", "setting": "[29]", "result": 1.97},
      {"measurement": "glycan array binding signal (z-score)", "setting": "[30]", "result": 2.21}
    ]}
  ]
}
